Among all 52,000 compounds or so, about 4,300 (8.3%) were called active. The sample holds actives, similar compounds and a random draw of the others, so the mix is not that of the screen. Unmarked numbers belong to inactive results. Cut-off read from the data, not from the text of the source: active = survival mostly below about 52% (no sharp cut-off); inactive = mostly above about 56%.

The test system of the experiment is DeltatarO mutant. As to the kind of experiment: growth inhibition of S. aureus wild type versus tarO mutant, primary screen, teichoic acid synthesis inhibitors, RN4220, OD600 (AID 463173). Particulars: OD600, 18 h, hits give low values, screened at 18.75 µg/mL (by protocol).
For `Cn1c(=O)oc2cc(S(=O)(=O)CCC(=O)NCc3ccccc3)ccc21`, the survival is 77%.
For `COc1ccc(CCNC(=O)c2cccc(Nc3nc4ccccc4nc3-n3nc(C)cc3C)c2)cc1OC` the value was 91%.
`COC(=O)CSc1nnc(C2CCCCC2)n1Cc1ccccc1`: the survival was 116%.
Turning to `N#Cc1c(C(F)(F)F)cc(-c2cccs2)nc1SCc1ccc(F)cc1`, the survival is 125%.
For `COc1ccc(-c2noc(-c3ccc(NCC4CCCO4)c([N+](=O)[O-])c3)n2)cc1` (stereo not given) the value was 42% (active); for `Cc1cn(C)c(CC(=O)N2CCN(c3ccccc3F)CC2)c1C(=O)O`, 89%; for `COC(=O)c1ccc(NC(=O)CC2C(=O)N(c3cccc(OC)c3)C(=O)N2Cc2cccc(OC)c2)cc1` (stereo not given), 105%.
For `Cc1cc2n(n1)CCCN2C(=O)Nc1cccc(C)c1C` the value was 73%; for `O=S(=O)(Nc1nc2n(n1)C(c1ccc(F)cc1)C=C(c1ccccc1)N2)c1ccc(Cl)cc1` (stereo not given), 10% (active); for `CCC(C(=O)N1CCN(c2ccc(OC)cc2)CC1)n1nc(C)n2c(cc3occc32)c1=O` (stereo not given), 117%.
For `Cc1cccc(CN2C(=O)c3ccccc3Sc3ccc(C(=O)N4CCCC4)cc32)c1`, the survival is 83%.
Consider `CC(C(=O)Nc1ccccc1)n1nnc2sc3c(c2c1=O)CCCC3` (stereo not given), for which the survival was 61%.
Take `CCc1ccccc1NC(=O)Cn1nnc(C(=O)NCc2ccccc2Cl)c1N`: the survival is 20% (active).
For `CC1=C(c2ccc(C)c(C)c2)S(=O)(=O)N=C1N1CCC(C(=O)N2CCC(C)CC2)CC1` the value was 72%.
For `Cc1ccc(N(Cc2cccs2)C(=O)c2ccc(Br)o2)cc1` the value was 73%.
For the compound `CCc1ccc2c(c1)NC(c1cccnc1)=NC(c1ccc(C(C)(C)C)cc1)=N2`, the survival is 63%.
Regarding `Cc1ccc(C(=O)c2oc3ccccc3c2NC(=O)COc2ccccc2C)cc1`, the survival was 95%.
For `Cc1ccc(-c2nnc(SCc3ccccc3C)o2)cc1` the value was -5% (active); for `CCOc1ccc2nc(Cl)c(C3CC(c4ccc(C)cc4)=NN3C(=O)CCC(=O)O)cc2c1` (stereo not given), 50%.
The same measure for `COc1cccc(C(=O)COC(=O)c2cc(-c3cccs3)nc3ccccc23)c1`: 54%; for `CCOc1ccccc1NC(=O)c1c(C)cc(C)nc1SCC(=O)c1cccc(OC)c1`: 40% (active); for `COc1cc(NC(=O)CCc2c(C)nc3nc(-c4cc(OC)cc(OC)c4)nn3c2C)cc(OC)c1`: 83%.
With `CCOC(=O)c1c(Nc2cccc(C(=O)OC)c2)nnc(-c2ccccc2)c1-c1ccccc1`, the survival was 16% (active).
For `COc1ccc(C2CC(=O)c3cc(-c4nc(-c5ccc(Cl)cc5)cs4)c(=O)[nH]c3C2)cc1` (stereo not given) the value was 167%; for `COc1ccc(-c2cn3nc(N4CCCC(C(=O)Nc5cc(C)cc(C)c5)C4)sc3n2)cc1` (stereo not given), 75%.
Regarding `COc1ccc(-c2cc3c(=O)n(CC(=O)Nc4cc(C)ccc4C)ccn3n2)cc1`, the survival is 88%.
As for `CCOc1ccc(-n2c(SCC(=O)N3CCCC3)nc3c([nH]c4ccccc43)c2=O)cc1`, the survival is 98%.
The same measure for `COc1ccc(C(=O)N2c3ccccc3C(C)(c3ccc(Cl)cc3)CC2(C)C)cc1` (stereo not given): 11% (active).
The same measure for `COc1cc(C2C(C(=O)OCC(C)C)=C(C)N=C3SCCC(=O)N32)ccc1OCc1ccccc1` (stereo not given): 46% (active).
For the compound `O=S(=O)(c1ccccc1)c1nnn2c1nc(NC1CCCCCC1)c1sccc12`, the survival was 72%.
For `COc1cccc(-c2nc3c(C#N)c[nH]n3c2NC2CCCC2)c1OC` the value was 64% (active); for `CCOc1ccccc1CNc1nc2nc(C)cc(C)n2n1`, 97%.
With `CCc1ccc(C(=O)c2cn(CC(=O)Nc3cc(OC)cc(OC)c3)c3ccc(CC)cc3c2=O)cc1`, the survival is 84%.
The same measure for `COc1ccc(N2CCN(C(=O)CNC3CC3)CC2)cc1`: 74%; for `Cn1c(=O)c2c(c3ccccc31)OC(=O)CC2c1cccc(F)c1` (stereo not given): 59%.
The same measure for `CCc1ccc(CNC(=O)c2sc3ncccc3c2-n2c(C)ccc2C)cc1`: 0% (active); for `Cc1cc(Nc2cccc(C(F)(F)F)c2)nc2ccc(NC(=O)c3cccc(Cl)c3)cc12`: 92%.
For `Cc1nc(SCC(N)=O)c2c3c(sc2n1)CCCC3` the value was 80%; for `Cc1ccc(CSc2nc3cc(C(=O)NC4CCCC4)ccc3c(=O)n2Cc2ccccc2)cc1`, 57%; for `CCc1ccc(NC(=O)CSc2cn(CC(=O)N3CCOCC3)c3ccccc23)cc1`, 86%.
Consider `COc1cc(NC(=O)c2ccc3c(Cl)c4c(nc3c2)CCC4)cc(OC)c1OC`, for which the survival is 62%.
For the compound `CCCOc1ccc(CNC(=O)Cn2c(=O)oc3ccccc32)cc1`, the survival is 80%.
For `CCn1cc(C(=O)Nc2cccc(Cl)c2)c2cc(OC)c(OC)cc2c1=O` the value was 46% (active); for `Cc1ccc(CNS(=O)(=O)c2ccc(C(=O)N(C)C)s2)cc1`, -4% (active); for `CC1=C(C(=O)Nc2ccc(Cl)cc2)C(c2ccccc2C)n2ncc(C(=O)Nc3ccc(C)cc3)c2N1` (stereo not given), 54%.
For `CCOc1ccc(C(=O)NCC(c2cccs2)S(=O)(=O)c2ccccc2)cc1` (stereo not given) the value was 97%.
The same measure for `COc1ccccc1Cn1c(CNS(=O)(=O)c2ccc3c(c2)CCCC3)nc2cccnc21`: 96%; for `CC1=C(C(=O)Nc2ccc(F)cc2F)C2(CCCCCC2)OC1=O`: 83%; for `Cc1ccc(OCCCn2c(-c3ccc(Cl)cc3)nc3ccccc3c2=O)cc1C`: 58%.
As to `CCCCOc1ccc(C(C)NC(=O)c2cccc(Nc3nc4ccccc4n4nnnc34)c2)cc1` (stereo not given), the survival is 67%.
On to `COc1ccc2nc(NC(=O)c3nc(S(=O)(=O)Cc4cccc(C)c4)ncc3Cl)sc2c1`, for which the survival was 49%.
The same measure for `Cc1ccc(OCC(=O)Nc2cccc(OCc3cc(=O)n4cccc(C)c4n3)c2)cc1C`: 122%; for `COc1ccc(OC)c(CNC(=O)c2ccc(-c3nc(CSc4ccccc4)c(C)o3)cc2)c1`: 120%; for `CCCC(=O)N1CCCC(c2nc3c(nnn3Cc3ccccc3)c(=O)[nH]2)C1` (stereo not given): 102%.
In the case of `CCCn1c2ccccc2c2cnn(CC(=O)N3CCN(c4ccccc4F)CC3)c(=O)c21`, the survival is -4% (active).
For `Cc1ccc(Nc2c3c(nc4nc(-c5cccs5)nn24)CCCC3)cc1F` the value was 20% (active); for `CCc1ccc(NC(=O)c2cc(S(=O)(=O)N3CCCCC3)c[nH]2)cc1`, 105%.
As to `CCOC(=O)c1c(CC(C)C)csc1NC(C)=O`, the survival was 71%.
For `COc1ccc(C(=O)Nc2nc3nc(C)c(Cl)c(=O)n3[nH]2)cc1` the value was 100%.
The same measure for `Cc1ccc(-c2onc(C)c2C)cc1S(=O)(=O)NCc1cccs1`: 91%; for `Cn1c(-c2ccccc2)cnc1NC(=O)c1ccc(F)cc1`: 81%; for `CCc1ccc2occ(CC(=O)Nc3sc4c(c3C(=O)NCCOC)CCCC4)c2c1`: 77%.
For `COc1cccc(-n2c(=O)c3c(C)c(C)sc3n(CC(=O)NCc3ccccc3)c2=O)c1`, the survival was 102%.
The same measure for `O=S(=O)(Nc1ccc(Br)cc1)c1ccc2nc(-c3ccccc3)[nH]c2c1`: -1% (active); for `Cc1nc2c(-c3ccc(F)cc3)c(C)nn2c(C)c1CCC(=O)NCc1ccc(F)cc1`: 78%; for `CC(=O)c1cccc(NC(=O)C2=CC(c3ccc4c(c3)OCO4)=NS(=O)(=O)N2C)c1`: 72%.
`COc1cc(OC)c(C(=O)NCc2nc(-c3ccccc3)no2)cc1OC`: the survival is 41% (active).
For the compound `Cc1ccc(C)c(S(=O)(=O)c2cn(C)c3cc(N4CCCCC4C)c(F)cc3c2=O)c1` (stereo not given), the survival is 86%.
Consider `O=C(CSc1oc(-c2cccs2)nc1S(=O)(=O)c1ccccc1)Nc1ccc(F)cc1`, for which the survival was 55%.
The same measure for `CCOC(=O)c1noc2ncnc(N3CCN(c4cccc(Cl)c4)CC3)c12`: 83%; for `Cc1c(NC(=O)c2ccc(OC(C)C)cc2)cccc1-c1nc2ncccc2o1`: 47%; for `Cc1cc(-c2ccc(S(=O)(=O)NCc3ccccc3Cl)s2)on1`: 128%.
The same measure for `CCCc1nn2c(=O)cc(COC(=O)c3ccc(NC(=O)c4cccs4)cc3)nc2s1`: 69%.
Consider `CCS(=O)(=O)N1CCc2cc(C(=O)Nc3cccc(C)c3C)ccc21`, for which the survival was 80%.
With `COc1ccc(-c2cc3ccc(O)c(CN4CCC(C)CC4)c3oc2=O)cc1OC`, the survival is 52% (active).
For `CCC1CCCCN1C(=O)CSc1nc2c([nH]c3ccccc32)c(=O)n1-c1ccc(OC)cc1` (stereo not given) the value was 25% (active); for `O=C(CSc1nc2c([nH]c3ccccc32)c(=O)n1-c1cccc(Cl)c1)N1CCc2ccccc21`, 73%.
For `CCc1c(C)sc(NC(=O)c2cc(-c3ccc(OC)c(OC)c3)on2)c1C#N` the value was 149%.
For `COCCn1c(C)cc(O)c(C(c2cccc(F)c2)N2CCN(c3ccccc3)CC2)c1=O` (stereo not given) the value was 93%.
With `Cc1ccc(NC(=O)C2CC=CCC2C(=O)N2CCCCC2)cc1` (stereo not given), the survival is 69%.
For `Cn1cc(CN(C(=O)Nc2ccc(Cl)c(Cl)c2)C2CCCCC2)c2ccccc21`, the survival is 51%.
The same measure for `COc1ccc(Cn2c(CO)cnc2SCc2ccc(F)cc2)cc1`: 17% (active).
The same measure for `Cc1ccc(N2CCN(S(=O)(=O)c3nnc(NC(=O)c4ccc(C(C)C)cc4)s3)CC2)cc1`: 42% (active).
For `CCOC(=O)Cn1nnnc1CN(Cc1cc2c(C)ccc(C)c2[nH]c1=O)C1CCCCC1` the value was 88%; for `COc1ccc(NC(=O)c2ccc(NC(=O)CCS(=O)(=O)c3cccs3)cc2)cc1OC`, 50%.

For the origin of these results see PubChem BioAssay AID463173 (ICCB-Longwood Screening Facility, Harvard Medical School, 2010).
